In the library only some 21% were active in any assay of this set; here they are far more common.
Pf growth 48h – P. falciparum growth inhibition at 48 hours (one generation) | Potency, µM (highest dose often 28.7 µM), without a hit: at the highest dose activity change, negative = inhibition, hits mostly inhibitors | P. falciparum luciferase growth in erythrocytes, 48 h | 5.9% of 310,000 active; note: potency is the fitted concentration of half-maximal effect; % is set by controls: 0 for no effect and ±100 for the full control effect
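Luciferase-expressing P. falciparum in infected erythrocytes (2% hematocrit, 0.1% parasitemia final) in RPMI 1640/0.5% Albumax were exposed to compound for 48 hours at 37 C, 5% CO2; growth read as luminescence.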
Shiga toxin inh – inhibitors of Shiga toxin in Vero cells | Vero cells, Shiga toxin protein synthesis inhibition reporter | inhibition, % at 38.7 µM | 9.2% of 290,000 active | AID 2315; in the data active = inhibition mostly above about 28%, no sharp cut-off; inactive = mostly below about 43%; note: 0% is about no effect
HCMV antiviral – blocks human cytomegalovirus replication; HFF cells, HCMV-luciferase reporter, 72 h; active compounds read low; activity change, negative = inhibition, % at 57.5 µM; 4.5% of 410,000 active; in the data active = activity change below about -60%; inconclusive = no clear call, values can overlap the other calls; inactive = above about -39%; note: % is set by controls: 0 for no effect and ±100 for the full control effect
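Screen run at 2 compound doses on HFFs infected with reporter HCMV, MOI 1 PFU/cell. Luciferase activity from cell lysates at 72 h post infection gave inhibition relative to buffer-only and Salinomycin wells.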
HCV inh – blocks hepatitis C virus. AID 651820. Huh7.5.1 HCVcc-Cre infection, luciferase reporter, 44 h. 3.4% of 340,000 active. Potency, µM (top dose mostly 41.8 µM), for the others: at the highest dose activity change, negative = inhibition, usual class: inhibitors; note: potency is the fitted concentration of half-maximal effect; % is set by controls: 0 for no effect and ±100 for the full control effect
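Cells (1,000/well) were plated 4 h before compound, then infected with HCVcc-Cre virus (~0.5 moi). After 44 h further culture, infection was read as luciferase luminescence following a 15 min substrate incubation at room temperature.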
CHX counter – affects cycloheximide protein synthesis inhibition readout, counter-screen. max response, %. 12% of 300,000 active. cell reporter, cycloheximide protein synthesis inhibition counterscreen; in the data active = max response mostly above about 13%, no sharp cut-off; inactive = mostly below about 14%; note: read at 38.3 µM for the half of the compounds with a filed dose; 0% is about no effect
Pf growth 96h – P. falciparum growth inhibition at 96 hours; P. falciparum luciferase reporter growth, 96 h; Potency, µM (highest dose often 28.7 µM), without a hit: at the top dose activity change, negative = inhibition, usual class: inhibitors; 6.9% of 320,000 active; note: potency is the fitted concentration of half-maximal effect; % is set by controls: 0 for no effect and ±100 for the full control effect
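P. falciparum expressing integrated firefly luciferase grown in erythrocytes (2% hematocrit, 0.05% parasitemia final) with compounds for 96 hours at 37 C, 5% CO2. Growth inhibition read as loss of luminescence after adding luciferase detection reagent.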
* hit, by the source's call; ? = inconclusive; · = not tested or not shown. Unless noted, calls come from the whole dose curve; as a rule, active = well fitted inhibition curve with a large enough effect; inconclusive = small, poorly fitted or top-dose-only effect, or another doubt; inactive = no such curve, though single readings can be large or run the other way.

SMILES | Pf growth 48h | Shiga toxin inh | HCMV antiviral | HCV inh | CHX counter | Pf growth 96h
CC(C)(C)c1cc([N+](=O)[O-])cc(C(C)(C)C)c1O | -22% | 25 | -100* | 10µM* | 2 | -22%
COc1ccc(NC(=O)COc2ccc3c(c2)OCO3)cc1 | -11% | 32 | -35 | ? | 8 | 23%
COCCN1C(=O)COc2ccccc2C1C(=O)NC1CCCCC1 (stereo unspecified) | · | · | 5 | · | · | ·
COC(=O)c1sccc1NC(=O)Cc1ccc(Br)cc1 | -4% | 32* | -27 | -16% | 26* | 31%
CC1(C)Cc2c(sc3nc(-c4cc5ccccc5o4)n(N)c(=O)c23)CO1 | 34% | 42 | -6 | -11% | 19* | ?
COC(=O)c1c(C)[nH]c(C(=O)CN(C)CC(=O)Nc2cccc(F)c2)c1C | -27% | · | 0 | -20% | · | -16%
COc1ccc(CNC(=O)c2cc3c(=O)n4ccccc4nc3n(Cc3cccnc3)c2=N)cc1 | ? | -20 | 44 | ? | 9 | -7%
COCCNC(=O)C(=O)Nc1ccc(Br)cc1 | 152% | 71* | -28 | 8% | 47* | ?
CC(C)(C)NC(=O)CSc1ccc(C(C)(C)C)cc1 | ? | 21 | 59 | ? | 11 | ?
Cc1ccsc1/C=N/NC(=O)c1sccc1C | 68% | 95* | 223 | 16% | 53* | 107%
Cc1ccc(F)cc1NC(=O)Cn1c(=O)nc(-c2ccccc2F)c2cc(Cl)ccc21 | · | · | -3 | · | · | ·
Cc1cccc(C(=O)NCc2nnc(SCC(=O)NC3CCCC3)n2C)c1 | 18% | -5 | -29 | 16% | -3 | 7%
CCCCn1c(N)c(N(CC(C)C)C(=O)c2cc(S(=O)(=O)N3CCOCC3)ccc2Cl)c(=O)[nH]c1=O | ? | · | -3 | -2% | · | 0%
Cc1c(CC(=O)NCCc2ccccc2F)c(=O)oc2c(C)c3occ(C(C)(C)C)c3cc12 | · | · | -78* | · | · | ·
Cc1nc([N+](=O)[O-])c(Br)n1CC(=O)c1ccc2ccccc2c1 | · | -21 | 70 | 10µM* | 2 | ?
CCCc1cc(C(=O)NNC(=S)NCC)c2ccccc2n1 | -7% | 11 | -35 | 10% | 3 | 5%
C=CCc1cc(Cl)ccc1OCCNCCCOC | -10% | -3 | -37 | -12% | -4 | 13µM*
O=C(CS(=O)(=O)c1ccccc1)Nc1ccccn1 | 20% | -20 | -7 | -4% | -3 | 24%
COc1ccc(CNC(=O)COC(=O)c2cccs2)cc1 | 40% | 47* | -2 | 14% | 27* | 1%
Cc1ccc(SCCNC(=S)Nc2cc(C)cc(C)c2)cc1 | · | -14 | -30 | -28% | -2 | ?
O=C(NCCCn1ccnc1)/C(=C\c1cccnc1)NC(=O)c1cccc(Br)c1 | 9% | 11 | 8 | 11% | 5 | -1%
O=C(NNC1CC(c2ccccc2)=NN1C(=O)c1ccccc1)c1ccccc1 (stereo unspecified) | -24% | -19 | -10 | 1% | -7 | ?
Cc1nn(Cc2noc(C(=O)NC(C)c3ccccc3)n2)c(C)c1Br (stereo unspecified) | · | · | 18 | · | · | ·
C=CCNC(=O)c1cc2c(=O)n3cc(C)ccc3nc2nc1NCC1CCCO1 (stereo unspecified) | 8% | -8 | · | 7% | -4 | 4.1µM*
CCN1CCN(c2ccc(S(=O)(=O)N3CCCCC3)cc2NC(=O)Cc2ccc(Cl)c(Cl)c2)CC1 | 10µM* | · | · | ? | · | 10µM*
COc1cccc(/C=N/NC(=O)c2ccc([N+](=O)[O-])cc2Cl)c1O | ? | -18 | -29 | ? | 17* | 27%
COc1cc(-c2cc(OC)c3c(C)oc(C)c3c(=O)c2)ccc1OC(=O)c1cccc(Cl)c1 | · | · | 174 | · | · | ·
CCCCn1c2nc3ccccc3nc2c2c(=O)n(CC(C)C)cnc21 | · | · | -62* | -12% | · | ·
CC1CCN(C(=O)CCc2nnc3ccc(NCCCN4CCCC4=O)nn23)CC1 | -3% | 7 | 35 | 10% | 11 | ?

High-throughput results as filed in PubChem BioAssay.
